# Laboratory results reported in article PMC11006913.
# Changes are numbered by the printed parent chain.
# Assays:
# Assay in all cases: PBM; 200 nM protein, PBS
# Conditions in all cases: dsDNA, one strand shown
# HOXB9 [1] = target: HOXB9 (Homo sapiens, UniProt P17482 171-250, T197M)
# HOXB9 [2] = target: HOXB9 (Homo sapiens, UniProt P17482 171-250)
# HOXB9 [3] = target: HOXB9 (Homo sapiens, UniProt P17482 171-250, R186Q)
# SIX6 [4] = target: T1, SIX6 (Homo sapiens, UniProt O95475 114-200, L167I)
# T1 sequence: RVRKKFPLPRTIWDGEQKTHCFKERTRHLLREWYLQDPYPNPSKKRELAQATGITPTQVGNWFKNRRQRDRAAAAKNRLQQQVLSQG
# SIX6 [5] = target: T2, SIX6 (Homo sapiens, UniProt O95475 114-200, L143V)
# T2 sequence: T1 sequence with L30V, I54L
# SIX6 [6] = target: T3, SIX6 (Homo sapiens, UniProt O95475 114-200, H141N)
# T3 sequence: T1 sequence with H28N, I54L
# SIX6 [7] = target: T4, SIX6 (Homo sapiens, UniProt O95475 114-200, T165P)
# T4 sequence: T1 sequence with T52P, I54L
# SIX6 [8] = target: T5, SIX6 (Homo sapiens, UniProt O95475 114-200, L167M)
# T5 sequence: T1 sequence with I54M
# SIX6 [9] = target: T6, SIX6 (Homo sapiens, UniProt O95475 114-200, L143M)
# T6 sequence: T1 sequence with L30M, I54L
# SIX6 [10] = target: T7, SIX6 (Homo sapiens, UniProt O95475 114-200, L143I)
# T7 sequence: T1 sequence with L30I, I54L
# SIX6 [11] = target: T8, SIX6 (Homo sapiens, UniProt O95475 114-200, T165G)
# T8 sequence: T1 sequence with T52G, I54L
# SIX6 [12] = target: T9, SIX6 (Homo sapiens, UniProt O95475 114-200, T139Q)
# T9 sequence: T1 sequence with T26Q, I54L
# SIX6 [13] = target: T10, SIX6 (Homo sapiens, UniProt O95475 114-200, T165A)
# T10 sequence: T1 sequence with T52A, I54L
# SIX6 [14] = target: T11, SIX6 (Homo sapiens, UniProt O95475 114-200, L167V)
# T11 sequence: T1 sequence with I54V
# SIX6 [15] = target: T12, SIX6 (Homo sapiens, UniProt O95475 114-200)
# T12 sequence: T1 sequence with I54L
# SIX6 [16] = target: T13, SIX6 (Homo sapiens, UniProt O95475 114-200, T165I)
# T13 sequence: T1 sequence with T52I, I54L
# HOXA2 [17] = target: HOXA2 (Homo sapiens, UniProt O43364 129-215, R185T)
# HOXA2 [18] = target: HOXA2 (Homo sapiens, UniProt O43364 129-215, R185K)
# HOXA2 [19] = target: HOXA2 (Homo sapiens, UniProt O43364 129-215, Y150S)
# HOXA2 [20] = target: HOXA2 (Homo sapiens, UniProt O43364 129-215)
# HOXA2 (Homo sapiens, UniProt O43364 129-215), sequence (O43364 129-215): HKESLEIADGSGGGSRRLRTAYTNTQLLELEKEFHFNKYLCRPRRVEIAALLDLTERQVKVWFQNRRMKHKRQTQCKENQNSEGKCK
# HOXB9 (Homo sapiens, UniProt P17482 171-250), sequence (P17482 171-250): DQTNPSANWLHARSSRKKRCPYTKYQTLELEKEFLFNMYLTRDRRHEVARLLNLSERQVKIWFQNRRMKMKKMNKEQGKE
# HOXB9 (Homo sapiens, UniProt P17482 171-250, R186Q), sequence (P17482 171-250 R186Q): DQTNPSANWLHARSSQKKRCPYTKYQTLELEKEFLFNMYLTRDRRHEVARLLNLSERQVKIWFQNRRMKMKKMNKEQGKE
# HOXB9 (Homo sapiens, UniProt P17482 171-250, T197M), sequence (P17482 171-250 T197M): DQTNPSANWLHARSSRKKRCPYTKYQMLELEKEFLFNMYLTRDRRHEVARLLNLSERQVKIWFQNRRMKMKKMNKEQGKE
# HOXA2 (Homo sapiens, UniProt O43364 129-215, Y150S), sequence (O43364 129-215 Y150S): as the sequence (O43364 129-215) above, with Y22S counted along it
# HOXA2 (Homo sapiens, UniProt O43364 129-215, R185K), sequence (O43364 129-215 R185K): as the sequence (O43364 129-215) above, with R57K counted along it
# HOXA2 (Homo sapiens, UniProt O43364 129-215, R185T), sequence (O43364 129-215 R185T): as the sequence (O43364 129-215) above, with R57T counted along it
sequence,measurement,setting,value
CGCTACCG,binding signal,HOXB9 [1],"8.45 upbm affinity estimate (log intensity, higher = more binding, comparable within an allelic series)"
same,binding signal,HOXB9 [2],"8.54 upbm affinity estimate (log intensity, higher = more binding, comparable within an allelic series)"
same,binding signal,HOXB9 [3],"8.56 upbm affinity estimate (log intensity, higher = more binding, comparable within an allelic series)"
CCTGCTCG,binding signal,HOXB9 [1],"8.58 upbm affinity estimate (log intensity, higher = more binding, comparable within an allelic series)"
same,binding signal,HOXB9 [2],"8.34 upbm affinity estimate (log intensity, higher = more binding, comparable within an allelic series)"
same,binding signal,HOXB9 [3],"8.42 upbm affinity estimate (log intensity, higher = more binding, comparable within an allelic series)"
ATGGTGTC,binding signal,SIX6 [4],"9.97 upbm affinity estimate (log intensity, higher = more binding, comparable within an allelic series)"
CGCTGCGC,binding signal,SIX6 [4],"8.99 upbm affinity estimate (log intensity, higher = more binding, comparable within an allelic series)"
same,binding signal,SIX6 [5],"8.85 upbm affinity estimate (log intensity, higher = more binding, comparable within an allelic series)"
same,binding signal,SIX6 [6],"8.98 upbm affinity estimate (log intensity, higher = more binding, comparable within an allelic series)"
same,binding signal,SIX6 [7],"8.98 upbm affinity estimate (log intensity, higher = more binding, comparable within an allelic series)"
same,binding signal,SIX6 [8],"8.92 upbm affinity estimate (log intensity, higher = more binding, comparable within an allelic series)"
same,binding signal,SIX6 [9],"8.96 upbm affinity estimate (log intensity, higher = more binding, comparable within an allelic series)"
same,binding signal,SIX6 [10],"8.93 upbm affinity estimate (log intensity, higher = more binding, comparable within an allelic series)"
same,binding signal,SIX6 [11],"9 upbm affinity estimate (log intensity, higher = more binding, comparable within an allelic series)"
same,binding signal,SIX6 [12],"9.06 upbm affinity estimate (log intensity, higher = more binding, comparable within an allelic series)"
same,binding signal,SIX6 [13],"8.88 upbm affinity estimate (log intensity, higher = more binding, comparable within an allelic series)"
same,binding signal,SIX6 [14],"9.02 upbm affinity estimate (log intensity, higher = more binding, comparable within an allelic series)"
same,binding signal,SIX6 [15],"8.93 upbm affinity estimate (log intensity, higher = more binding, comparable within an allelic series)"
same,binding signal,SIX6 [16],"8.95 upbm affinity estimate (log intensity, higher = more binding, comparable within an allelic series)"
CTGCGGAC,binding signal,SIX6 [4],"8.88 upbm affinity estimate (log intensity, higher = more binding, comparable within an allelic series)"
same,binding signal,SIX6 [5],"8.75 upbm affinity estimate (log intensity, higher = more binding, comparable within an allelic series)"
same,binding signal,SIX6 [6],"8.87 upbm affinity estimate (log intensity, higher = more binding, comparable within an allelic series)"
same,binding signal,SIX6 [7],"8.83 upbm affinity estimate (log intensity, higher = more binding, comparable within an allelic series)"
same,binding signal,SIX6 [8],"8.84 upbm affinity estimate (log intensity, higher = more binding, comparable within an allelic series)"
same,binding signal,SIX6 [9],"8.84 upbm affinity estimate (log intensity, higher = more binding, comparable within an allelic series)"
same,binding signal,SIX6 [10],"8.83 upbm affinity estimate (log intensity, higher = more binding, comparable within an allelic series)"
same,binding signal,SIX6 [11],"8.91 upbm affinity estimate (log intensity, higher = more binding, comparable within an allelic series)"
same,binding signal,SIX6 [12],"9.05 upbm affinity estimate (log intensity, higher = more binding, comparable within an allelic series)"
same,binding signal,SIX6 [13],"8.83 upbm affinity estimate (log intensity, higher = more binding, comparable within an allelic series)"
same,binding signal,SIX6 [14],"8.84 upbm affinity estimate (log intensity, higher = more binding, comparable within an allelic series)"
same,binding signal,SIX6 [15],"8.84 upbm affinity estimate (log intensity, higher = more binding, comparable within an allelic series)"
same,binding signal,SIX6 [16],"8.85 upbm affinity estimate (log intensity, higher = more binding, comparable within an allelic series)"
AACGCGGC,binding signal,SIX6 [4],"8.99 upbm affinity estimate (log intensity, higher = more binding, comparable within an allelic series)"
same,binding signal,SIX6 [5],"8.99 upbm affinity estimate (log intensity, higher = more binding, comparable within an allelic series)"
same,binding signal,SIX6 [6],"8.99 upbm affinity estimate (log intensity, higher = more binding, comparable within an allelic series)"
same,binding signal,SIX6 [7],"9.03 upbm affinity estimate (log intensity, higher = more binding, comparable within an allelic series)"
same,binding signal,SIX6 [8],"8.95 upbm affinity estimate (log intensity, higher = more binding, comparable within an allelic series)"
same,binding signal,SIX6 [9],"9.03 upbm affinity estimate (log intensity, higher = more binding, comparable within an allelic series)"
same,binding signal,SIX6 [10],"8.92 upbm affinity estimate (log intensity, higher = more binding, comparable within an allelic series)"
same,binding signal,SIX6 [11],"8.8 upbm affinity estimate (log intensity, higher = more binding, comparable within an allelic series)"
same,binding signal,SIX6 [12],"8.99 upbm affinity estimate (log intensity, higher = more binding, comparable within an allelic series)"
same,binding signal,SIX6 [13],"8.84 upbm affinity estimate (log intensity, higher = more binding, comparable within an allelic series)"
same,binding signal,SIX6 [14],"8.94 upbm affinity estimate (log intensity, higher = more binding, comparable within an allelic series)"
same,binding signal,SIX6 [15],"8.94 upbm affinity estimate (log intensity, higher = more binding, comparable within an allelic series)"
same,binding signal,SIX6 [16],"8.96 upbm affinity estimate (log intensity, higher = more binding, comparable within an allelic series)"
CCCTAGGG,binding signal,SIX6 [4],"8.88 upbm affinity estimate (log intensity, higher = more binding, comparable within an allelic series)"
same,binding signal,SIX6 [5],"8.72 upbm affinity estimate (log intensity, higher = more binding, comparable within an allelic series)"
same,binding signal,SIX6 [6],"8.93 upbm affinity estimate (log intensity, higher = more binding, comparable within an allelic series)"
same,binding signal,SIX6 [7],"8.83 upbm affinity estimate (log intensity, higher = more binding, comparable within an allelic series)"
same,binding signal,SIX6 [8],"8.9 upbm affinity estimate (log intensity, higher = more binding, comparable within an allelic series)"
same,binding signal,SIX6 [9],"8.91 upbm affinity estimate (log intensity, higher = more binding, comparable within an allelic series)"
same,binding signal,SIX6 [10],"8.92 upbm affinity estimate (log intensity, higher = more binding, comparable within an allelic series)"
same,binding signal,SIX6 [11],"8.95 upbm affinity estimate (log intensity, higher = more binding, comparable within an allelic series)"
same,binding signal,HOXA2 [17],"7.32 upbm affinity estimate (log intensity, higher = more binding, comparable within an allelic series)"
same,binding signal,SIX6 [12],"9.15 upbm affinity estimate (log intensity, higher = more binding, comparable within an allelic series)"
same,binding signal,SIX6 [13],"8.86 upbm affinity estimate (log intensity, higher = more binding, comparable within an allelic series)"
same,binding signal,HOXA2 [18],"10.4 upbm affinity estimate (log intensity, higher = more binding, comparable within an allelic series)"
same,binding signal,SIX6 [14],"9.08 upbm affinity estimate (log intensity, higher = more binding, comparable within an allelic series)"
same,binding signal,SIX6 [15],"8.85 upbm affinity estimate (log intensity, higher = more binding, comparable within an allelic series)"
same,binding signal,SIX6 [16],"8.92 upbm affinity estimate (log intensity, higher = more binding, comparable within an allelic series)"
same,binding signal,HOXA2 [19],"10.3 upbm affinity estimate (log intensity, higher = more binding, comparable within an allelic series)"
same,binding signal,HOXA2 [20],"7.33 upbm affinity estimate (log intensity, higher = more binding, comparable within an allelic series)"
CCCCAGCG,binding signal,SIX6 [4],"9.09 upbm affinity estimate (log intensity, higher = more binding, comparable within an allelic series)"
same,binding signal,SIX6 [5],"8.99 upbm affinity estimate (log intensity, higher = more binding, comparable within an allelic series)"
same,binding signal,SIX6 [6],"9.25 upbm affinity estimate (log intensity, higher = more binding, comparable within an allelic series)"
same,binding signal,SIX6 [7],"9.01 upbm affinity estimate (log intensity, higher = more binding, comparable within an allelic series)"
same,binding signal,SIX6 [8],"9.24 upbm affinity estimate (log intensity, higher = more binding, comparable within an allelic series)"
same,binding signal,SIX6 [9],"9.04 upbm affinity estimate (log intensity, higher = more binding, comparable within an allelic series)"
same,binding signal,SIX6 [10],"9 upbm affinity estimate (log intensity, higher = more binding, comparable within an allelic series)"
same,binding signal,SIX6 [11],"9.14 upbm affinity estimate (log intensity, higher = more binding, comparable within an allelic series)"
same,binding signal,SIX6 [12],"9.23 upbm affinity estimate (log intensity, higher = more binding, comparable within an allelic series)"
same,binding signal,SIX6 [13],"9.18 upbm affinity estimate (log intensity, higher = more binding, comparable within an allelic series)"
same,binding signal,SIX6 [14],"9.13 upbm affinity estimate (log intensity, higher = more binding, comparable within an allelic series)"
same,binding signal,SIX6 [15],"9.15 upbm affinity estimate (log intensity, higher = more binding, comparable within an allelic series)"
same,binding signal,SIX6 [16],"9.2 upbm affinity estimate (log intensity, higher = more binding, comparable within an allelic series)"
